Records with an inconclusive call do not appear. Active and inactive are the calls of the source. Unless noted, calls follow the shape of the dose curve; as a rule, active = well fitted curve in the direction sought with a large enough effect in the repeat runs; inconclusive = weak or mixed curves; inactive = no such curve, though single readings can be large; an effect the other way counts as inactive or inconclusive.

Drawing on PubChem BioAssay (Tox21), this text covers Potency and outcome for eight molecules.

The nature of test [1]: qHTS assay to identify small molecule antagonists of the thyroid receptor (TR) signaling pathway - cell viability counter screen (AID 743064). Also: nearly all actives have a fitted effect of over 50% in size. Also: potency is read from the fitted curve at half-maximal effect. Summed up: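 In rat pituitary GH3.TRE-Luc reporter cells co-exposed to compound and 1 nM T3 for 23.5 h, cytotoxicity was assessed with CellTiter-Fluor in the same wells, read by fluorescence.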
(In qHTS, concentration-response curves come from the screen itself.)

Test [2] has as its system thyroid hormone receptor (rat, GH3 cells). In words: qHTS assay to identify small molecule agonists of the thyroid receptor (TR) signaling pathway (AID 743066; calls by dose curve).
Test [3] addresses Estrogen receptor (Homo sapiens) (UniProt P03372). In words: qHTS assay to identify small molecule antagonists of the estrogen receptor alpha (ER-alpha) signaling pathway (AID 743069; active = well fitted curve in the direction sought with a large enough effect in the signal ratio in the repeat runs, not every such curve was filed as active; the % refers to the signal ratio). In short, it runs like this:
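Estradiol-stimulated ER-alpha-UAS-bla HEK293 cells, 18 hr compound exposure at 37C. LiveBLAzer B/G substrate, 2 hr RT, fluorescence read.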

For test [4] the target is unchanged. Briefly: qHTS assay to identify small molecule agonists of the estrogen receptor alpha (ER-alpha) signaling pathway (AID 743075; calls by dose curve;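 also: HEK293 GripTite cells with ER-alpha and UAS-driven beta-lactamase reporter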).
Test [5] has the same target. Briefly: qHTS assay to identify small molecule agonists of the estrogen receptor alpha (ER-alpha) signaling pathway using the BG1 cell line (AID 743079). Also: nearly all actives have a fitted effect of over 20% in size. Also: potency is read from the fitted curve at half-maximal effect.
Test [6] is described as follows: qHTS assay to identify small molecule antagonists of the estrogen receptor alpha (ER-alpha) signaling pathway using the BG1 cell line - cell viability counter screen (AID 743081).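 Also: compound given together with 17beta-estradiol as the ER stimulus; series mostly up to about 70 µM; nearly all actives have a fitted effect of over 45% in size.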
In another test the target is Aromatase (Homo sapiens) (UniProt P11511). In words: qHTS assay to identify aromatase inhibitors (AID 743083). Also: series mostly up to about 70 µM; nearly all actives have a fitted effect of over 55% in size.
Test [7] is described as follows: qHTS assay to identify aromatase inhibitors - cell viability counter screen (AID 743084).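 Also: cells stimulated with testosterone during compound exposure; nearly all actives have a fitted effect of over 55% in size.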
In test [8] the target is Aryl hydrocarbon receptor (Homo sapiens) (UniProt P35869). In words: qHTS assay to identify small molecule that activate the aryl hydrocarbon receptor (AhR) signaling pathway (AID 743085).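 Also: HG2L7.5c1 human HepG2 liver cells with stably integrated DRE-driven firefly reporter; series mostly up to about 70 µM; nearly all actives have a fitted effect of over 15% in size.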 Summed up: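 AhR agonist activity is inferred from enhanced light output of a DRE-controlled firefly luciferase reporter in HepG2 cells, measured with ONE-Glo following 24 h treatment at 37C.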

The target in test [9] is Peroxisome proliferator-activated receptor gamma (Homo sapiens) (UniProt P37231). In words: qHTS assay to identify small molecule agonists of the peroxisome proliferator-activated receptor gamma (PPARg) signaling pathway (AID 743094; active = well fitted activation curve with a large enough effect in the signal ratio in the repeat runs, not every such curve was filed as active; the % refers to the signal ratio). Summed up: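 GeneBLAzer PPARg UAS-bla HEK293H cells were plated, rested 5 h, then exposed to compounds for 17 h at 37C. Beta-lactamase activity was read by LiveBLAzer B/G FRET substrate fluorescence after 1 h at room temperature.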

Test [10] can be described thus: qHTS assay to identify small molecule antagonists of the peroxisome proliferator-activated receptor gamma (PPARg) signaling pathway - cell viability counter screen (AID 743194). Also: nearly all actives have a fitted effect of over 55% in size. Summed up:
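PPARg-UAS-bla HEK293H cells were plated, rested 5 h at 37 C, then treated with compounds plus rosiglitazone (50 nM final) for 17 h at 37 C; viability was then read by CellTiter-Glo luminescence after 30 min at room temperature.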

Test [11] can be described thus: qHTS assay for small molecule agonists of the antioxidant response element (ARE) signaling pathway - cell viability counter screen (AID 743203; calls by dose curve; also: nearly all actives have a fitted effect of over 55% in size; also: potency is read from the fitted curve at half-maximal effect). In short, it runs like this:
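ARE-bla HepG2 cells were plated, rested 5 h at 37C/5% CO2, then exposed to compounds in DMSO for 16 h. Viability was read as CellTiter-Glo luminescence after 30 min at room temperature, in the same wells as the ARE screen.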

Test [12] in a line: qHTS assay for small molecule activators of the heat shock response signaling pathway - cell viability counter screen (AID 743209). Also: nearly all actives have a fitted effect of over 50% in size. In short, it runs like this: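 HSE-bla HeLa cells plated overnight, then exposed to Tox21 compounds (23 nL in DMSO) for 5 h at 37 C. After the bla reporter read, CellTiter-Glo was added in the same wells and luminescence read after 30 min at room temperature.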

The nature of test [13]: qHTS assay for small molecule activators of the heat shock response signaling pathway (AID 743210; active = well fitted activation curve with a large enough effect in the signal ratio in the repeat runs, with a control signal flat, not every such curve was filed as active; the % refers to the signal ratio;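 also: HeLa cells with beta-lactamase reporter driven by heat shock elements; series mostly up to about 63 µM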). In short, it runs like this: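 Reporter gene assay: HeLa cells stably bearing an HSE-bla construct, compound treatment 5 h at 37 C, LiveBLAzer substrate 2.5 h at RT, fluorescence intensity.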
Test [14] can be described thus: qHTS assay to identify small molecule antagonists of the thyroid receptor (TR) signaling pathway (AID 743065). Also: nearly all actives have a fitted effect of over 55% in size. Also: potency is read from the fitted curve at half-maximal effect. In short, it runs like this: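 GH3.TRE-Luc rat pituitary cells carrying two TR response elements driving luciferase were plated for 4 h, given compound plus 1 nM T3 (final), and incubated 23.5 h at 37 C. ONE-Glo luminescence measured reporter inhibition; CellTiter-Fluor fluorescence tracked cytotoxicity.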

A short description of test [15]: qHTS assay to identify small molecule antagonists of the estrogen receptor alpha (ER-alpha) signaling pathway - cell viability counter screen (AID 743074; calls by dose curve;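 also: HEK293 cells carrying ER-alpha-UAS-bla reporter stimulated with 17beta-estradiol; nearly all actives have a fitted effect of over 45% in size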).
The nature of test [16]: qHTS assay to identify small molecule antagonists of the estrogen receptor alpha (ER-alpha) signaling pathway using the BG1 cell line (AID 743080; calls by dose curve;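 also: BG1 cells stimulated with 17beta-estradiol alongside compound; series mostly up to about 70 µM; nearly all actives have a fitted effect of over 25% in size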). In short, it runs like this:
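Quantitative HTS on the Tox21 10K library: BG1 cells with endogenous ER-alpha and ERE-luciferase reporter, 17beta-estradiol stimulation, 21.5 h compound exposure, luminescence endpoint with parallel fluorescence cytotoxicity counter-read.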

Test [17] can be described thus: qHTS assay for small molecule agonists of the antioxidant response element (ARE) signaling pathway (AID 743202; active = well fitted activation curve with a large enough effect in the signal ratio in the repeat runs, not every such curve was filed as active; the % refers to the signal ratio). In short, it runs like this: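 Compounds delivered in DMSO to ARE-bla HepG2 cells (2,000 cells/well, pre-incubated 5 h) and left 16 h at 37 C. LiveBLAzer B/G FRET substrate then added for 2 h at RT before fluorescence reading.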
Test [18] is described as follows: qHTS assay to identify small molecule that activate the aryl hydrocarbon receptor (AhR) signaling pathway - cell viability counter screen (AID 743086).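 Also: HepG2 liver cells carrying the AhR DRE luciferase reporter; series mostly up to about 70 µM; nearly all actives have a fitted effect of over 45% in size.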 In short, it runs like this: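 HepG2-AhR-luc (HG2L7.5c1) cells, 4000/well, were preincubated 5 h at 37C, exposed to compound in qHTS format for 24 hr at 37C, then given CellTiter-Fluor for 30 min; viability was read as fluorescence in the reporter wells.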

Test [19] addresses Peroxisome proliferator-activated receptor gamma (Homo sapiens) (UniProt P37231). Briefly: qHTS assay to identify small molecule antagonists of the peroxisome proliferator-activated receptor gamma (PPARg) signaling pathway (AID 743191; calls by dose curve; also: series mostly up to about 63 µM; nearly all actives have a fitted effect of over 30% in size). Summed up: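 GeneBLAzer PPARg UAS-bla HEK293H cells carrying a UAS-driven beta-lactamase reporter were plated at 3000 cells/well, preincubated 5 h at 37C, then given compound for 17 h at 37C; LiveBLAzer B/G FRET substrate was read after 1 h at room temperature.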

Chain of Aromatase (Homo sapiens) (P11511 whole entry, looked up): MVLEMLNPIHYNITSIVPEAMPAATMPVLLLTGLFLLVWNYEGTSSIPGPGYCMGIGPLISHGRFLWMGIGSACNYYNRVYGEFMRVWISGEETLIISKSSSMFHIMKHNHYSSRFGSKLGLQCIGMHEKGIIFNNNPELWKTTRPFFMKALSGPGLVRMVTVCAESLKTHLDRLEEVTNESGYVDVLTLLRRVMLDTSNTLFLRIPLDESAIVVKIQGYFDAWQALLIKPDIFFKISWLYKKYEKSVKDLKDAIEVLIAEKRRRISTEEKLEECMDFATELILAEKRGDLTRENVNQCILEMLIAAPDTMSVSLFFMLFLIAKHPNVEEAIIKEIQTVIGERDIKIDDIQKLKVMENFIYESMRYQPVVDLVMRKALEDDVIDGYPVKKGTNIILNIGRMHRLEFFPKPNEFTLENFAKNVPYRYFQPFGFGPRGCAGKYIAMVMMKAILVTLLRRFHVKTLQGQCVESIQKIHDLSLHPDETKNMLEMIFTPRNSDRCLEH
Chain of Peroxisome proliferator-activated receptor gamma (Homo sapiens) (P37231 whole entry, looked up): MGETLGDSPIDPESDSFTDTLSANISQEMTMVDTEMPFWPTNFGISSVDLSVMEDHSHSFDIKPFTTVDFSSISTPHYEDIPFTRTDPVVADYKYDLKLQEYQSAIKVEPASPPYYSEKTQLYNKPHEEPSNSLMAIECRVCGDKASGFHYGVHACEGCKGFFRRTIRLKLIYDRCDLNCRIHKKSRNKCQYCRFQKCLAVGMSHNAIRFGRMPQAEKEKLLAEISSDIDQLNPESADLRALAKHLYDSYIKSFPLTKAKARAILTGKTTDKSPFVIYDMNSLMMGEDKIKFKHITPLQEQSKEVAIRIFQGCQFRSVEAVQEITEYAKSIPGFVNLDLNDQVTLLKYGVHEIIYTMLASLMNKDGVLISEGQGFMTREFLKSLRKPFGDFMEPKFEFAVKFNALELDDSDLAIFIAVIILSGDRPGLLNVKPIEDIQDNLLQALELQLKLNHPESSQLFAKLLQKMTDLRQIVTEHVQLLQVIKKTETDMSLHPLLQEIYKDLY
Chain of Estrogen receptor (Homo sapiens) (P03372 whole entry, looked up): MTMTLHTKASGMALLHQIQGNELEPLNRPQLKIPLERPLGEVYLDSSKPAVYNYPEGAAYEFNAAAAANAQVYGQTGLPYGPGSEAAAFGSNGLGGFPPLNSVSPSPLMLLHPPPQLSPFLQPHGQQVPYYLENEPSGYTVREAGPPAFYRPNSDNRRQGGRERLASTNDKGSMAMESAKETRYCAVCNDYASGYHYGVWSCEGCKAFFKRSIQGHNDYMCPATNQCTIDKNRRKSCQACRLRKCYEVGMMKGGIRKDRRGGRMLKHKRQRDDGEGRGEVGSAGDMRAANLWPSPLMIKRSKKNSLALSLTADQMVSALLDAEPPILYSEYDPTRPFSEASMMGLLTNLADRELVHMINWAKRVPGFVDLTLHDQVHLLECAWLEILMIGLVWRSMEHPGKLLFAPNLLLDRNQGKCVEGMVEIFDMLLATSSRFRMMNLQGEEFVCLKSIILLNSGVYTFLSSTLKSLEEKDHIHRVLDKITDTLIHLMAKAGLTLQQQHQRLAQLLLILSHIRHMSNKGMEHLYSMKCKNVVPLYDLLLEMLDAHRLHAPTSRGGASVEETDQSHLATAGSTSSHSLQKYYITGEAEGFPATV
Chain of Aryl hydrocarbon receptor (Homo sapiens) (P35869 whole entry, looked up): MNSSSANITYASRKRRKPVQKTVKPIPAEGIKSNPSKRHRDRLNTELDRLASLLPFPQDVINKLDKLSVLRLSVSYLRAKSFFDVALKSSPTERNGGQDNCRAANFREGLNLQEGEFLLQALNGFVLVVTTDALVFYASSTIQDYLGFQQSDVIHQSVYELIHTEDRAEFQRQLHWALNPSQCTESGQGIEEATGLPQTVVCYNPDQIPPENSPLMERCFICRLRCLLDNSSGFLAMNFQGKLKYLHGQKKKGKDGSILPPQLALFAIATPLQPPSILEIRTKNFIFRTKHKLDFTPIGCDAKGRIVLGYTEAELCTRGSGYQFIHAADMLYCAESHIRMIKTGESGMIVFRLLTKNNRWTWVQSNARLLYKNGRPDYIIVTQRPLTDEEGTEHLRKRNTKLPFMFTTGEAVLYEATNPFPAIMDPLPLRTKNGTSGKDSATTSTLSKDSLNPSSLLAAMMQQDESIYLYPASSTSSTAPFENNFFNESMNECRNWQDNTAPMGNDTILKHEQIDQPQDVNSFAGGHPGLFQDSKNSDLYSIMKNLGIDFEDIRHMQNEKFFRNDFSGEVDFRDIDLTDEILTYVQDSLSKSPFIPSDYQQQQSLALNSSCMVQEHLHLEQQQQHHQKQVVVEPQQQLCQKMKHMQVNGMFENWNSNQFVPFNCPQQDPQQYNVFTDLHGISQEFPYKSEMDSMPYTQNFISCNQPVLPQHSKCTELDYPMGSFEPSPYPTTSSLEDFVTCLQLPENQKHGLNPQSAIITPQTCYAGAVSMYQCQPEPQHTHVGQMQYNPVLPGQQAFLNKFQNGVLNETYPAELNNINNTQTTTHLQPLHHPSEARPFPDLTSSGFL

For `CC(C)CCOC(=O)/C=C/c1ccccc1`, the Potency result (in test [1]; in [3]; in [4]; in test [6]; with Aromatase (Homo sapiens); in test [7]) was “inactive” in each case. Besides, the Potency result in test [8], in test [9], in [10], in [11], in [12] and in test [13] was “inactive” each time. For the same molecule, the result in [2] was inactive. In test [5], the Potency was 24.4 µM (active).
For `CN(C)C(=O)COC(=O)Cc1ccc(OC(=O)c2ccc(N=C(N)N)cc2)cc1`, the Potency entry in [1], in [14], in [15], in [6], in [10] and in test [11] was “inactive” in each case. Moreover, the Potency entry in test [12] and in test [13] was “inactive” throughout. Besides, the outcome in test [2] was inactive.
With `COc1cc2nc(N3CCN(C(=O)c4ccco4)CC3)nc(N)c2cc1OC`, the Potency in [1] and in test [14] was 8.41 µM (active) throughout. For the same molecule, the Potency result in [15], in test [4], in [5], in test [16], in [6] and in test [9] was “inactive” in each case. The Potency result in test [10], in test [11] and in test [12] was “inactive” throughout.
For the molecule `O=[N+]([O-])c1cccc(C(F)(F)F)c1`, the Potency entry in [14], in test [3], in [15], in test [4], in test [5] and in test [16] was “inactive” in each case. Besides, the Potency result (in [6]; with Aromatase (Homo sapiens); in [7]; in test [8]; in test [9]; in test [10]) was “inactive” throughout. Besides, the Potency result in [17], in test [11], in test [12] and in test [13] was “inactive” each time. Besides, the molecule was called inactive in test [2].
Consider `COc1ccc2cc1Oc1ccc(cc1)C[C@H]1c3c(cc4c(c3Oc3cc5c(cc3OC)CCN(C)[C@@H]5C2)OCO4)CCN1C`, for which the Potency was 13.3 µM (active) in [1] and 29.8 µM (active) in test [11]. The Potency result (in test [3]; in [15]; in test [4]; in test [5]; in test [16]; in the test with Aromatase (Homo sapiens)) was “inactive” in each case. For the same molecule, the Potency entry in [7], in test [8], in test [9], in test [12] and in test [13] was “inactive” throughout.
For the molecule `Cc1c(C)c2c(c(C)c1OC(=O)c1cccnc1)CC[C@@](C)(CCC[C@H](C)CCC[C@H](C)CCCC(C)C)O2`, the Potency entry in [14], in test [3], in test [15], in test [4], in test [5] and in [16] was “inactive” each time. The Potency result (in test [6]; with Aromatase (Homo sapiens); in test [7]; in test [8]; in test [18]; in test [10]) was “inactive” each time. For the same molecule, the Potency result in [17], in test [11] and in test [12] was “inactive” throughout. Also, the molecule was called inactive in [2].
For the molecule `CCOC(=O)NNc1ccc(N(CC)CC(C)O)nn1` (configuration not stated), the Potency result in test [1], in test [3], in [15], in [4], in test [5] and in test [16] was “inactive” each time. Further, the Potency result (in test [6]; in the test with Aromatase (Homo sapiens); in test [7]; in test [8]; in test [18]; in [9]) was “inactive” each time. For the same molecule, the Potency entry in test [19], in test [10], in [11] and in test [12] was “inactive” each time.
On to `C=CC(C)(CCC=C(C)C)OC=O` (configuration not stated), for which the Potency entry in [14], in test [3], in [15], in [4], in test [5] and in [16] was “inactive” each time. Moreover, the Potency entry (in test [6]; with Aromatase (Homo sapiens); in test [7]; in [8]; in test [18]; in test [9]) was “inactive” throughout. Besides, the Potency result in [10], in test [11] and in test [12] was “inactive” throughout. Further, the outcome in test [2] was inactive.
